# This is a sample that favours compounds with a hit; in the whole collection about 3.3% have one here.
# AmpC inh no detg = inhibitors of E. coli AmpC beta-lactamase without detergent; Potency, µM (doses to about 57.1 µM), inactives show at the highest dose activity change, negative = inhibition, usual class: inhibitors; AmpC nitrocefin hydrolysis, absorbance 480 nm, 0.0001% Triton; hit rate 0.52% among 330,000; AID 485341;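 note: plate controls were no compound for no effect and no enzyme for full effect; nearly all actives have a fitted effect of over 20% in size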
# Target sequence (P00811 whole entry, looked up): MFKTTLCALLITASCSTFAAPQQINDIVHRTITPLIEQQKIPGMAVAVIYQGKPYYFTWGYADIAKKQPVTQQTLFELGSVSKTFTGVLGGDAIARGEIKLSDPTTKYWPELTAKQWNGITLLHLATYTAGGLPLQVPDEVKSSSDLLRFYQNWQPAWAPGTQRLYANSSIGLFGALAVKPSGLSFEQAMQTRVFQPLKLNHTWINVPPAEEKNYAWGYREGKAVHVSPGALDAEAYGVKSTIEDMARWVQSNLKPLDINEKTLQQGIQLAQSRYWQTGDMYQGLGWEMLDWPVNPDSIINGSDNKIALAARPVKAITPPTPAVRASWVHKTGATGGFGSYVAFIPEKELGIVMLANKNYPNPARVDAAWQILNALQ
#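 AmpC (5.3 nM in the dispensed reagent) in 20 mM phosphate pH 7.0 with 0.01% (detergent screen) or 0.0001% Triton X-100 was preincubated with compounds for 15 min at room temperature. Nitrocefin was then added from an 800 uM solution, and hydrolysis was followed at 480 nm.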
# Sm TGR block = S. mansoni TGR enzyme inhibition | hit rate 3% among 360,000 | Potency, µM (highest dose often 114 µM), without a hit: top-dose activity change, negative = inhibition, actives largely listed as inhibitors | purified TGR, DTNB reduction, TNB absorbance 405 nm; note: nearly all actives have a fitted effect of over 60% in size
#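 Kinetic colorimetric format: TGR-catalysed, NADPH-driven DTNB reduction monitored via TNB absorbance. Enzyme dispensed at 20 nM; compound exposure 15 min at room temperature before reaction start.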
# AmpC detergent = blocks E. coli AmpC beta-lactamase in detergent assay; P00811; AmpC hydrolysis of nitrocefin, absorbance 480 nm, 0.01% Triton; Potency, µM (top dose mostly 114 µM), without a hit: at the highest dose activity change, negative = inhibition, most hits filed as inhibitors; hit rate 0.041% among 370,000; AID 485294;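 note: 0% = no-compound wells and -100% = no-enzyme wells; nearly all actives have a fitted effect of over 25% in size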
#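 AmpC (5.3 nM in the dispensed reagent) in 20 mM phosphate pH 7.0 with 0.01% (detergent screen) or 0.0001% Triton X-100 was preincubated with compounds for 15 min at room temperature. Nitrocefin was then added from an 800 uM solution, and hydrolysis was followed at 480 nm.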
# Numbers without * were called inactive; ? = inconclusive; nt = not tested or not shown. Calls come from the whole dose curve; as a rule, active = well fitted curve in the direction sought with a large enough effect; inconclusive = small, poorly fitted or top-dose-only effect, or another doubt; inactive = no such curve, though single readings can be large; an effect the other way counts as inactive or inconclusive. Unless noted, % is set by controls: 0 for no effect and ±100 for the full control effect; potency is the fitted concentration of half-maximal effect.
SMILES,AmpC inh no detg,Sm TGR block,AmpC detergent
CCOC(=O)N1CCN(C(=O)c2ccc(CS(=O)c3ccccc3)o2)CC1 (configuration not stated),-4%,-5%,-2%
CCc1oc(C(=O)O)cc1CN(CC)CC,nt,6%,?
CC(C)OCCCN1C(=O)c2[nH]nc(-c3ccccc3O)c2C1c1ccc(OCc2ccccc2)cc1 (configuration not stated),nt,-6%,-2%
COc1ccc(NC(=O)C2CCCN2S(=O)(=O)c2ccc3c(c2)CCCC(=O)N3)cc1Cl (configuration not stated),nt,8%,0%
COc1ccccc1CNC(=O)c1ccc(-c2nc(CS(=O)c3ccc(C)cc3)c(C)o2)cc1 (configuration not stated),nt,13µM*,-2%
CCN(CC(=O)Nc1cc(Cl)ccc1C)C(=O)CCOc1ccccc1C,-12%,35µM*,?
c1ccc(C[n+]2csc3ccccc32)cc1,-22%,4.5µM*,-18%
COc1ccc(CNC(=O)CCC(=O)N2CCSc3ccccc32)cc1,nt,6%,12%
CC1(C)COC(c2cc([N+](=O)[O-])ccc2Cl)=N1,-4%,-4%,1%
CC(Cl)C(=O)NC(=O)NC12CC3CC(CC(C3)C1)C2 (configuration not stated),-13%,-15%,-3%
COc1ccc(C2=CC(c3ccc(F)cc3)n3ncc(C(=O)Nc4ccc(C)cc4)c3N2)cc1 (configuration not stated),nt,27%,1%
Cc1cccn2c(=O)c(/C=C(\C#N)C(N)=O)c(Oc3ccccc3)nc12,-5%,32µM*,2%
CC(=O)Nc1ccc(C)cc1-c1nc2ccccc2n(CC(=O)c2ccc(C)c(C)c2)c1=O,nt,-5%,5%
COc1ccc(OC)c(NC(=O)Cn2cc(S(=O)(=O)c3ccccc3)c(=O)c3cc(C)ccc32)c1,nt,0%,6%
OCC1OC(Oc2cccc3ccccc23)C(O)C(O)C1O (configuration not stated),-12%,9%,-3%
CCN1CCc2c(sc(NC(=O)c3ccc(S(=O)(=O)N(C)C4CCCCC4)cc3)c2C(N)=O)C1,nt,-3%,7%
Nc1cc(-c2ccc(Cl)cc2)nn1S(=O)(=O)c1cccc2nsnc12,22µM*,10%,-15%
O=C(c1ccco1)N1CCN(C(=O)c2cc(Cl)nc3ccccc23)CC1,-9%,1%,?
COc1ccc(C(c2c(C)[nH]n(-c3ccccc3)c2=O)c2c(C)[nH]n(-c3ccccc3)c2=O)cc1OC,30%,1%,-5%
COc1ccc(OC)c(N2C(=O)/C(=C/c3ccco3)C(=O)NC2=S)c1,18µM*,32µM*,50µM*
O=C(Nc1ccc2c(c1)nc1n2CCN(C2CCCCC2)C1)NC1CCCCC1,-9%,13µM*,-2%
CC1(C)CC(=O)C(CS(=O)(=O)c2ccccc2)=C(O)C1,-15%,1µM*,?
CCOC(=O)[C@H]1[C@H]2COc3ccc(Br)cc3[C@@H]2N2C(=O)CN(Cc3ccco3)C(=O)[C@@]12C,143%,32µM*,5%
O=C(CC1C(=O)OCC2CCCCN21)Nc1ccccc1C(F)(F)F (configuration not stated),-12%,?,5%
FC(F)(F)c1ccccc1NC(=S)Nc1cccc2cnccc12,-48%,35µM*,-4%
SMILES,AmpC inh no detg,Sm TGR block,AmpC detergent
COc1ccc(N2C(=O)CCSC23C(=O)N(Cc2ccc(F)cc2)c2ccccc23)cc1Cl (configuration not stated),nt,13%,19%
COC(=O)c1ccc(NC(=O)c2ccc(NS(=O)(=O)c3cccc4cccnc34)cc2)cc1,-42%,6%,2%
Cc1ccc(N(C)C(CNS(=O)(=O)c2ccccc2)c2ccccc2)cc1 (configuration not stated),nt,3%,12%
O=C(O)C1C2C=CC(O2)C1C(=O)Nc1ccc(S(=O)(=O)Nc2ccccc2)cc1 (configuration not stated),-29%,6.3µM*,-9%
COc1ccc(/C=N/N2C(=O)CSC2=S)cc1Br,-48%,-34%,-6%
CC(C)OC(=O)CSc1nc(N)c(C#N)cc1C#N,-14%,6%,1%
Nc1nc(O)c(N=Nc2ccc(S(N)(=O)=O)cc2)c(=O)[nH]1,-2%,6%,-10%
CCCCOc1ccc(C(=O)Nc2ccc3c(c2)CCCN3S(=O)(=O)c2ccc(C)cc2)cc1,nt,-3%,-5%
Cc1cc(C(=O)Nn2c(-c3ccc(Br)cc3)nc3ccccc3c2=O)ccc1[N+](=O)[O-],14µM*,-8%,-13%
COc1ccc(-c2nc3scc(CCNS(=O)(=O)c4c(C)cc(C)cc4C)n3n2)cc1OC,nt,4%,1%
